According to PubChem BioAssay (Tox21):
Records with an inconclusive call do not appear. Active and inactive are the calls of the source. Unless noted, calls come from the whole dose curve; as a rule, active = well fitted curve in the direction sought with a large enough effect in the repeat runs; inconclusive = weak or mixed curves; inactive = no such curve, though single readings can be large; an effect the other way counts as inactive or inconclusive.

Columns and labels:
[1] = molecular target: Thyrotropin receptor (Homo sapiens) (UniProt P16473); assay: qHTS assay to identify small molecule agonists of the thyroid stimulating hormone receptor (TSHR) signaling pathway (AID 1224843; calls by dose curve; note: nearly all actives have a fitted effect of over 45% in size)
Thyrotropin receptor (Homo sapiens), sequence (P16473 whole entry, looked up): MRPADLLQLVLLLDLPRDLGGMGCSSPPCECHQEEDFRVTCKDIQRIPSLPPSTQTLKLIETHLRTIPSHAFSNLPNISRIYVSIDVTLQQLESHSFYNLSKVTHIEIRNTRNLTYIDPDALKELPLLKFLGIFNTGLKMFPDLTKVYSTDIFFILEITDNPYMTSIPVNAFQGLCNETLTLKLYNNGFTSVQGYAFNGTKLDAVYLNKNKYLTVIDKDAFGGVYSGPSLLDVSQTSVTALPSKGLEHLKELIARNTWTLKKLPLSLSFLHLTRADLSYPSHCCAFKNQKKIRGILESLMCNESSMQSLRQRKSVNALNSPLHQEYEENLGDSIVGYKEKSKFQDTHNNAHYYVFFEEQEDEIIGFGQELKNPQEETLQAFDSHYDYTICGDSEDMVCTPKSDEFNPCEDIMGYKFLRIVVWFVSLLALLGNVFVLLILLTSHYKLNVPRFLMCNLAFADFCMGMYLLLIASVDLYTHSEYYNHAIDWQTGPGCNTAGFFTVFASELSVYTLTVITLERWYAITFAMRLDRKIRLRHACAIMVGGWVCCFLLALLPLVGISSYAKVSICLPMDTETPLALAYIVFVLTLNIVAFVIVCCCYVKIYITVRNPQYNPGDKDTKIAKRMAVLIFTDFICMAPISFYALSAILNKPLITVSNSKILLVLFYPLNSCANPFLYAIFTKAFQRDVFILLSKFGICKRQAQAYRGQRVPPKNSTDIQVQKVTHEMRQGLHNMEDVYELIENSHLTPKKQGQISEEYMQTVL
Summary of the method: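 TSHR-expressing HEK293 cells (800 per well) were exposed to compounds for 30 min at room temperature. cAMP was then detected by HTRF competition with cAMP-d2 and anti-cAMP cryptate, read after 1 h at room temperature. Fifteen concentrations, triplicate.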

[2] = qHTS assay to identify small molecule agonists of the hypoxia (HIF-1) signaling pathway - cell viability counter screen (AID 1224844; calls by dose curve; note: nearly all actives have a fitted effect of over 50% in size)
Summary of the method: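 HRE-bla ME-180 cells in medium with 0.5% dialyzed FBS were preincubated 5 hrs at 37C, exposed to compounds for 17 hrs, then viability was read as CellTiter-Glo luminescence after 30 min at room temperature, in the reporter wells.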

[3] = qHTS assay to identify small molecule agonists of H2AX (AID 1224845; active = well fitted activation curve with a large enough effect in the signal ratio in the repeat runs, not every such curve was filed as active; the % refers to the signal ratio)
Summary of the method: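 Wild-type CHO-K1 cells plated overnight, then exposed 3 hr at 37C to compounds at 15 concentrations (0.76% DMSO). Lysed, then HTRF anti-pH2AX(S139)-cryptate/anti-H2AX-d2 detection after 24 hr at room temperature; emissions 665 and 620 nm.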

[4] = qHTS assay to identify small molecule agonists of the hypoxia (HIF-1) signaling pathway (AID 1224846; active = well fitted activation curve with a large enough effect in the signal ratio in the repeat runs, not every such curve was filed as active; the % refers to the signal ratio)
Summary of the method: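 HRE-bla ME-180 cells (beta-lactamase reporter under hypoxia response element) were plated at 2,000 cells/well in medium with 0.5% dialyzed FBS, rested 5 hrs, then given compounds in DMSO for 17 hrs at 37C, 5% CO2. Reporter induction was read with CCF4-AM FRET substrate.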

[5] = qHTS assay to identify small molecule agonists of H2AX - cell viability counter screen (AID 1224847; calls by dose curve; note: top concentration of the series differs between compounds; nearly all actives have a fitted effect of over 30% in size)
Summary of the method: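 After overnight plating of 1000 CHO-K1 cells per well, a 15-concentration compound series was applied for 3 hr at 37C. Luminescence from CellTiter-Glo, read following 30 min at room temperature, reflected cell viability.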

[6] = qHTS RealTime-Glo MT Cell Viability Assay in HepG2 cells - 24 hour (AID 1224867); note: nearly all actives have a fitted effect of over 50% in size
Summary of the method: (§1)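 Tox21 10K library screened in qHTS format on HepG2 cells carrying RealTime-Glo reagents. Compounds were added after a 5 h preincubation, and the luminescent signal from continuous culture was measured repeatedly during 40 h treatment.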

[7] = A CellTox Green Cytotoxicity Assay to monitor cytotoxicity in HEK293 cells - 0 hour (AID 1224869); note: nearly all actives have a fitted effect of over 50% in size
Summary of the method: (§2)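 HEK293 cells premixed with CellTox Green dye were seeded at 600 cells/well and left 5 h at 37 C/5% CO2 before pin transfer of 23 nL compound in DMSO. Fluorescence from dye bound to dead-cell DNA was read during 40 h treatment.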

[8] = qHTS RealTime-Glo MT Cell Viability Assay in HepG2 cells - 40 hour (AID 1224870); note: nearly all actives have a fitted effect of over 50% in size
Summary of the method: (§3)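 HepG2 cells mixed with RealTime-Glo MT reagents (NanoLuc plus cell-permeant prosubstrate) were seeded at 600 cells/well, incubated 5 h at 37 C/5% CO2, then pinned with compounds in DMSO; nonlytic luminescence tracked viability during 40 h treatment.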

[9] = A CellTox Green Cytotoxicity Assay to monitor cytotoxicity in HEK293 cells - 40 hour (AID 1224871); note: nearly all actives have a fitted effect of over 45% in size
Summary of the method: as §2

[10] = qHTS RealTime-Glo MT Cell Viability Assay in HEK293 cells - 16 hour (AID 1224872)
Summary of the method: (§4)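 Luminescence generated by NanoLuc from substrate produced by living HEK293 cells served as the viability signal. Each value reflects the reading at its stated time point during continuous 40 h compound exposure at 37 C.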

[11] = qHTS RealTime-Glo MT Cell Viability Assay in HepG2 cells - 8 hour (AID 1224873); note: nearly all actives have a fitted effect of over 55% in size
Summary of the method: as §3

[12] = qHTS RealTime-Glo MT Cell Viability Assay in HEK293 cells - 40 hour (AID 1224874); conditions: RealTime-Glo luminescence; max response: stronger effect = lower value; note: nearly all actives have a fitted effect of over 50% in size
Summary of the method: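 HEK293 cells mixed with RealTime-Glo reagents (NanoLuc plus cell-permeant prosubstrate) at 600 cells/well, preincubated 5 h at 37 C/5% CO2, then given 23 nL compound in DMSO. Nonlytic luminescence from viable cells was read at 0, 8, 16, 24, 32 and 40 h.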

[13] = A CellTox Green Cytotoxicity Assay to monitor cytotoxicity in HEK293 cells - 24 hour (AID 1224875); note: nearly all actives have a fitted effect of over 45% in size
Summary of the method: as §2

[14] = A CellTox Green Cytotoxicity Assay to monitor cytotoxicity in HepG2 cells - 16 hour (AID 1224876); note: nearly all actives have a fitted effect of over 45% in size
Summary of the method: (§5)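 HepG2 cells were seeded together with the CellTox Green dye at 600 cells/well, left 5 h at 37 C/5% CO2, then given compounds in DMSO. Fluorescence from dye bound to dead-cell DNA was read repeatedly over 40 h of treatment at 37 C.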

[15] = qHTS RealTime-Glo MT Cell Viability Assay in HepG2 cells - 32 hour (AID 1224877); note: nearly all actives have a fitted effect of over 55% in size
Summary of the method: as §1

[16] = A CellTox Green Cytotoxicity Assay to monitor cytotoxicity in HepG2 cells - 24 hour (AID 1224878); note: nearly all actives have a fitted effect of over 45% in size
Summary of the method: as §5

[17] = A CellTox Green Cytotoxicity Assay to monitor cytotoxicity in HepG2 cells - 40 hour (AID 1224879); note: nearly all actives have a fitted effect of over 40% in size
Summary of the method: as §5

[18] = qHTS RealTime-Glo MT Cell Viability Assay in HEK293 cells - 32 hour (AID 1224868)
Summary of the method: as §4

[19] = qHTS assay to identify small molecule antagonists of the estrogen related receptor (ERR) signaling pathway from Tox21 library (AID 1224848); note: nearly all actives have a fitted effect of over 50% in size
Summary of the method: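 Cells: ERR line, 2,000/well; 6 h preincubation 37 C/5% CO2. Cpd in DMSO via pin tool; 18 h, 37 C. ONE-Glo, 30 min RT, luminescence.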

[20] = qHTS assay to identify small molecule agonists of the estrogen related receptor (ERR) signaling pathway from Tox21 library (AID 1224849; calls by dose curve; note: nearly all actives have a fitted effect of over 15% in size); conditions: ERR reporter cell line, ONE-Glo luciferase, 18 h; at 92.4 µM (top of the series) unless noted
Summary of the method: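 ERR reporter cell line (NTP) seeded, rested 6 h at 37 C/5% CO2, then pinned with Tox21 compounds in DMSO. After 18 h at 37 C, ONE-Glo luciferase luminescence was read following 30 min at room temperature.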
% is set by controls: 0 for no effect and ±100 for the full control effect.

OCC(O)[C@@H](O)[C@H](O)[C@H](O)CO[C@H]1O[C@H](CO)[C@@H](O)[C@H](O)[C@H]1O (some centres not stated)
inactive: outcome [1] | Potency [2] | outcome [3] | outcome [4] | Potency [5] | outcome [6] | Potency [7] | Potency [8] | Potency [9] | Potency [10] | outcome [11] | max response [12] -0.563% | Potency [13] | Potency [14] | Potency [15] | Potency [16] | Potency [17]

CCCCCCC(CCCCCCCCCCC(=O)OCC(COC(C)=O)OC(C)=O)OC(C)=O (configuration not stated)
inactive: outcome [1] | Potency [2] | outcome [3] | outcome [4] | Potency [5] | outcome [6] | Potency [18] | Potency [7] | Potency [8] | Potency [9] | outcome [11] | max response [12] 14.5% | Potency [13] | Potency [14] | Potency [15] | Potency [16] | Potency [17]

OCCN1C[C@H](O)[C@@H](O)[C@H](O)[C@H]1CO
inactive: outcome [1] | Potency [2] | outcome [3] | Potency [5] | outcome [6] | Potency [18] | Potency [7] | Potency [8] | Potency [9] | Potency [10] | outcome [11] | max response [12] 3.53% | Potency [14] | Potency [15] | Potency [16] | Potency [17]

C=C(C)C(=O)OCCC(C)OC(=O)C(=C)C (configuration not stated)
inactive: outcome [1] | Potency [2] | outcome [4] | Potency [5] | Potency [19] | activity change, positive = activation [20] 3.72% | outcome [6] | Potency [18] | Potency [7] | Potency [8] | Potency [9] | Potency [10] | outcome [11] | max response [12] 8.52% | Potency [13] | Potency [14] | Potency [15] | Potency [16] | Potency [17]

CC1=CC(C)C(C=O)C(C)C1 (configuration not stated)
inactive: outcome [1] | Potency [2] | outcome [3] | Potency [5] | outcome [6] | Potency [18] | Potency [8] | Potency [9] | Potency [10] | max response [12] 4.71% | Potency [13] | Potency [14] | Potency [16] | Potency [17]

N#CC1(O)CCCCC1
inactive: outcome [1] | Potency [2] | outcome [4] | Potency [5] | Potency [19] | activity change, positive = activation [20] 7.59% | outcome [6] | Potency [18] | Potency [7] | Potency [8] | Potency [9] | Potency [10] | outcome [11] | max response [12] -16.1% | Potency [14] | Potency [15] | Potency [16] | Potency [17]

CN(C)CCOC(c1ccc(Cl)cc1)c1ccccn1 (configuration not stated)
inactive: outcome [1] | Potency [2] | outcome [3] | Potency [5] | outcome [6] | Potency [18] | Potency [8] | Potency [9] | Potency [10] | outcome [11] | max response [12] 6.99% | Potency [13] | Potency [14] | Potency [15] | Potency [16] | Potency [17]

C1CCCCCCCCCCC1
inactive: activation [1] -4.17% [at 19 µM] | activity change, negative = cytotoxicity [2] 3.97% [at 15.8 µM] | activation (H2AX phosphorylation) [3] 1.29% [at 31.6 µM] | activity change, negative = cytotoxicity [5] 0.456% [at 31.6 µM] | activity, negative = inhibition [19] -2.47% [at 19 µM] | activity change, positive = activation [20] -0.61% [at 19 µM] | activity change, negative = cytotoxicity [6] 3.08% [at 15.8 µM] | cytotoxicity [7] -14.8% [at 15.8 µM] | cytotoxicity increase [9] -40.6% [at 15.8 µM] | viability change, negative = cytotoxic [11] -9.68% [at 15.8 µM] | activity change [13] -35.9% [at 15.8 µM, stronger effect = higher value] | cytotoxicity increase [14] -3.96% [at 15.8 µM] | activity change, negative = cytotoxic [15] 12% [at 15.8 µM] | cytotoxicity [16] -7.04% [at 15.8 µM] | cytotoxicity increase [17] -12.7% [at 15.8 µM]

Nc1ncnc2c1ncn2Cc1c(F)cccc1Cl
inactive: outcome [1] | Potency [2] | outcome [3] | Potency [5] | Potency [19] | activity change, positive = activation [20] 0.331% [at 42.5 µM] | outcome [6] | Potency [18] | Potency [7] | Potency [8] | Potency [9] | outcome [11] | max response [12] -12.1% | Potency [13] | Potency [14] | Potency [15] | Potency [16] | Potency [17]

CCCCCCCCCCCCCCCCCCOCC(O)CO (configuration not stated)
inactive: outcome [1] | Potency [2] | outcome [3] | Potency [5] | outcome [6] | Potency [18] | Potency [8] | Potency [9] | outcome [11] | max response [12] -20.9% | Potency [15] | Potency [17]

CN(C)N=Nc1ccccc1
inactive: outcome [1] | Potency [2] | outcome [3] | Potency [5] | Potency [19] | activity change, positive = activation [20] 9.49% | outcome [6] | Potency [18] | Potency [7] | Potency [8] | Potency [9] | outcome [11] | max response [12] 15% | Potency [13] | Potency [14] | Potency [15] | Potency [16] | Potency [17]

Cn1cnc2c(=O)[nH]c(N)nc21
inactive: outcome [1] | Potency [2] | outcome [3] | Potency [5] | outcome [6] | Potency [18] | Potency [7] | Potency [8] | Potency [9] | Potency [10] | outcome [11] | max response [12] 15.1% | Potency [13] | Potency [14] | Potency [15] | Potency [16] | Potency [17]

CCCOc1ccccc1-c1nc2n[nH]nc2c(=O)[nH]1
inactive: outcome [1] | Potency [2] | outcome [3] | Potency [5] | outcome [6] | Potency [7] | Potency [8] | Potency [9] | Potency [10] | Potency [13] | Potency [14] | Potency [15] | Potency [16] | Potency [17]

Cc1ccccc1Br
inactive: outcome [1] | Potency [2] | outcome [4] | Potency [5] | Potency [19] | activity change, positive = activation [20] -0.692% | outcome [6] | Potency [18] | Potency [7] | Potency [8] | Potency [9] | Potency [10] | outcome [11] | max response [12] 5.36% | Potency [13] | Potency [14] | Potency [15] | Potency [16] | Potency [17]

O=S(=O)(c1cccc2cnccc12)N1CCCNCC1
inactive: outcome [1] | Potency [2] | outcome [3] | Potency [5] | activity change, positive = activation [20] -26.8% [at 42.5 µM] | outcome [6] | Potency [18] | Potency [7] | Potency [8] | Potency [9] | Potency [10] | outcome [11] | max response [12] 8.06% | Potency [13] | Potency [14] | Potency [15] | Potency [16]
